# According to PubChem BioAssay (EPA / NIEHS):
# Records with an inconclusive call do not appear. The source made the active and inactive calls. Rule for the calls, unless noted: active = hit-call score of the fitted dose curve at least 0.9, where 1 is the maximum; inactive = score below 0.9.
# Biological target: human Thyroid Receptor alpha (THRa1), THRA (gene 7067) (UniProt P10827)
# Assay: ATG_THRa1_TRANS: Attagene TRANS-FACTORIAL HepG2 Assay for human Thyroid Receptor alpha (THRa1) (AID 2283014; active = hit-call score of the fitted dose curve at least 0.9, where 1 is the maximum)
# Details: not given
# In short: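 Measured here is mRNA from a GAL4-UAS reporter in transfected HepG2 cells carrying a Gal4-fused receptor, 24 h post-dose. DMSO served as negative control and baseline.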
# Sequence of human Thyroid Receptor alpha (THRa1), THRA (gene 7067) (P10827 whole entry, looked up): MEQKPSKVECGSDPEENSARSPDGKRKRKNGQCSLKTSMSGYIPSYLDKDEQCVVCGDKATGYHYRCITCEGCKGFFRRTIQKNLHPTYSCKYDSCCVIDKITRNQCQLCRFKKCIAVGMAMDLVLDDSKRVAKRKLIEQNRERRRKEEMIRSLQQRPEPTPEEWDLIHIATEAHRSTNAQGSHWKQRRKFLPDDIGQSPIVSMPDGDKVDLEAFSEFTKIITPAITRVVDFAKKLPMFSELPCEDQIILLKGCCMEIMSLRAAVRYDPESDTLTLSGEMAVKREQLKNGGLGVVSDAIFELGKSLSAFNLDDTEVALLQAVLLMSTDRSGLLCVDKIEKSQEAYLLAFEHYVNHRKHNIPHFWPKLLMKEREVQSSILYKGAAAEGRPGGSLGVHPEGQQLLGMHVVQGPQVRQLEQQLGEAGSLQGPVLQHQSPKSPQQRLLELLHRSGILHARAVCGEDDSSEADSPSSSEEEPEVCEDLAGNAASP
# Sequence of E-selectin (Homo sapiens) (P16581 whole entry, looked up): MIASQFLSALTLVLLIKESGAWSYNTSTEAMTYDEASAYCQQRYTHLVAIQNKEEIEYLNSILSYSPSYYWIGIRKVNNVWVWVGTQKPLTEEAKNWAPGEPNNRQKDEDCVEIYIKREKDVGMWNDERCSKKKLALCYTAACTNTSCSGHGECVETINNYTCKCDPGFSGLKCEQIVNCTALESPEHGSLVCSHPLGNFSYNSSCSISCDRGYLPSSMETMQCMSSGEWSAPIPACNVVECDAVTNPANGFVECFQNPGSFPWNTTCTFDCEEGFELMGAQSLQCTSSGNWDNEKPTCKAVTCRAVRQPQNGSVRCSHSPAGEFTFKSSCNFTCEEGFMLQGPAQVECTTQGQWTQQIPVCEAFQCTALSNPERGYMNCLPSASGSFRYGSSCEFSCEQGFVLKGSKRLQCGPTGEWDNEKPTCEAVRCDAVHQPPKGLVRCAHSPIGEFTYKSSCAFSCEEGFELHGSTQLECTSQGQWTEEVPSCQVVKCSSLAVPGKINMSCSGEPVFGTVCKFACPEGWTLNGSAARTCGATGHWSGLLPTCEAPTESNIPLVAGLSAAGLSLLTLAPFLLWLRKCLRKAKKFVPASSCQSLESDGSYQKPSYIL
row,Compound,outcome
1,COc1ccc(Nc2ccccc2)c(C)c1,inactive
2,CCCOCC(C)O (stereo unspecified),inactive
3,CCn1c2ccccc2c2cc(N)ccc21,inactive
4,COC(=O)c1ccc(C)cc1,inactive
5,CN(CCOc1ccc(CC2SC(=O)NC2=O)cc1)c1ccccn1 (stereo unspecified),inactive
6,CC(=O)/C=C/C1=C(C)CCCC1(C)C,inactive
7,c1ccc2[nH]ccc2c1,inactive
8,BrC1CCC(Br)C(Br)CCC(Br)C(Br)CCC1Br (stereo unspecified),inactive
9,O=C1CCCCCCCCCCOCCCCO1,inactive
10,O=C(O)C[C@H](O)C[C@H](O)/C=C/c1c(C2CC2)nc2ccccc2c1-c1ccc(F)cc1,inactive
11,COc1c(Cl)c(Cl)c(Cl)c(Cl)c1Cl,inactive

# Read-out: E-selectin (Homo sapiens) (UniProt P16581)
# Assay: BSK_3C_Eselectin: BioMAP Diversity Plus: 3C Assay for Eselectin Biomarker Activity (AID 2283015);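 for outcome: cell surface E-selectin protein quantified by ELISA 24 h after dosing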
# Details: primary human endothelial cells (HUVEC); actives raise or lower the signal
# In short: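 Endpoint derived by bidirectional fitting against DMSO vehicle; signal is ELISA-detected E-selectin from primary HUVEC at 24 h post-dosing, with parallel SRB staining (0.1% SRB, 560 nm) flagging cytotoxicity.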
Compound,outcome,AC50
CCn1c2ccccc2c2cc(N)ccc21,inactive,–
COC(=O)c1ccc(C)cc1,inactive,–
CN(CCOc1ccc(CC2SC(=O)NC2=O)cc1)c1ccccn1 (stereo unspecified),–,3.97 µM (active)
CC(=O)/C=C/C1=C(C)CCCC1(C)C,inactive,–
BrC1CCC(Br)C(Br)CCC(Br)C(Br)CCC1Br (stereo unspecified),inactive,–
O=C(O)C[C@H](O)C[C@H](O)/C=C/c1c(C2CC2)nc2ccccc2c1-c1ccc(F)cc1,inactive,–

# Read-out: Interleukin-1 alpha (IL1a), IL1A (gene 3552)
# Assay: BSK_BE3C_IL1a: BioMAP Diversity Plus: BE3C Assay for Interleukin-1 alpha (IL1a) Biomarker Activity (AID 2283016)
# Details: primary human bronchial epithelial cells; actives raise or lower the signal
# In short: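 Measured in human lung primary bronchial epithelial cells: IL-1a by ELISA at 24 h after dosing, with bidirectional fitting against DMSO.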
Compound,outcome,AC50
CCn1c2ccccc2c2cc(N)ccc21,inactive,–
COC(=O)c1ccc(C)cc1,inactive,–
CN(CCOc1ccc(CC2SC(=O)NC2=O)cc1)c1ccccn1 (stereo unspecified),–,3.97 µM (active)
CC(=O)/C=C/C1=C(C)CCCC1(C)C,inactive,–
BrC1CCC(Br)C(Br)CCC(Br)C(Br)CCC1Br (stereo unspecified),inactive,–
O=C(O)C[C@H](O)C[C@H](O)/C=C/c1c(C2CC2)nc2ccccc2c1-c1ccc(F)cc1,–,1.43 µM (active)

# Read-out: Monocyte Chemoattractant Protein-1 (MCP1), CCL2 (gene 6347)
# Assay: BSK_3C_MCP1: BioMAP Diversity Plus: 3C Assay for Monocyte Chemoattractant Protein-1 (MCP1) Biomarker Activity (AID 2283017)
# Details: primary human endothelial cells (HUVEC); actives raise or lower the signal
# In short: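 Using human vascular primary endothelium, researchers measured MCP-1 by ELISA 24 h after treatment, with DMSO serving as negative control for bidirectional fitting.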
Compound,AC50,outcome
CCn1c2ccccc2c2cc(N)ccc21,0.641 µM (active),–
COC(=O)c1ccc(C)cc1,–,inactive
CN(CCOc1ccc(CC2SC(=O)NC2=O)cc1)c1ccccn1 (stereo unspecified),0.113 µM (active),–
CC(=O)/C=C/C1=C(C)CCCC1(C)C,–,inactive
BrC1CCC(Br)C(Br)CCC(Br)C(Br)CCC1Br (stereo unspecified),4.64 µM (active),–
O=C(O)C[C@H](O)C[C@H](O)/C=C/c1c(C2CC2)nc2ccccc2c1-c1ccc(F)cc1,–,inactive

# Read-out: Monocyte Chemoattractant Protein-1 (MCP1), CCL2 (gene 6347)
# Assay: BSK_4H_MCP1: BioMAP Diversity Plus: 4H Assay for Monocyte Chemoattractant Protein-1 (MCP1) Biomarker Activity (AID 2283018)
# Details: primary human endothelial cells (HUVEC); actives raise or lower the signal
# In short: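 Primary human umbilical vein endothelium is exposed to chemical for 24 h before MCP-1 is assayed by ELISA. Concentration-response fitted bidirectionally relative to DMSO.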
Compound,AC50,outcome
CCn1c2ccccc2c2cc(N)ccc21,0.812 µM (active),–
COC(=O)c1ccc(C)cc1,–,inactive
CN(CCOc1ccc(CC2SC(=O)NC2=O)cc1)c1ccccn1 (stereo unspecified),3.97 µM (active),–
CC(=O)/C=C/C1=C(C)CCCC1(C)C,–,inactive
BrC1CCC(Br)C(Br)CCC(Br)C(Br)CCC1Br (stereo unspecified),1.58 µM (active),–
O=C(O)C[C@H](O)C[C@H](O)/C=C/c1c(C2CC2)nc2ccccc2c1-c1ccc(F)cc1,0.551 µM (active),–

# Read-out: Human Leukocyte Antigen - DR isotype (HLADR), HLA-DRA (gene 3122)
# Assay: BSK_3C_HLADR: BioMAP Diversity Plus: 3C Assay for Human Leukocyte Antigen - DR isotype (HLADR) Biomarker Activity (AID 2283019);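 for outcome: ELISA of cell-surface HLA-DR on HUVEC 24 h after dosing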
# Details: primary human endothelial cells (HUVEC); actives raise or lower the signal
# In short: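 Compound added to primary HUVEC cultures, 24 h incubation, then HLA-DR determined by ELISA; endpoint derived by bidirectional fitting relative to DMSO negative control.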
Compound,AC50,outcome
CCn1c2ccccc2c2cc(N)ccc21,1.57 µM (active),–
COC(=O)c1ccc(C)cc1,–,inactive
CN(CCOc1ccc(CC2SC(=O)NC2=O)cc1)c1ccccn1 (stereo unspecified),9.42 µM (active),–
CC(=O)/C=C/C1=C(C)CCCC1(C)C,–,inactive
BrC1CCC(Br)C(Br)CCC(Br)C(Br)CCC1Br (stereo unspecified),3.33 µM (active),–
O=C(O)C[C@H](O)C[C@H](O)/C=C/c1c(C2CC2)nc2ccccc2c1-c1ccc(F)cc1,–,inactive

# Read-out: Interleukin-8 (IL8), CXCL8 (gene 3576)
# Assay: BSK_3C_IL8: BioMAP Diversity Plus: 3C Assay for Interleukin-8 (IL8) Biomarker Activity (AID 2283020)
# Details: primary human endothelial cells (HUVEC); actives raise or lower the signal
# In short: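 Using DMSO-treated wells as the baseline, bidirectional curve fitting was applied to ELISA-measured IL-8 from human umbilical vein endothelial cultures sampled 24 h after compound addition.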
Compound,outcome,AC50
CCn1c2ccccc2c2cc(N)ccc21,inactive,–
COC(=O)c1ccc(C)cc1,inactive,–
CN(CCOc1ccc(CC2SC(=O)NC2=O)cc1)c1ccccn1 (stereo unspecified),inactive,–
CC(=O)/C=C/C1=C(C)CCCC1(C)C,inactive,–
BrC1CCC(Br)C(Br)CCC(Br)C(Br)CCC1Br (stereo unspecified),–,4.7 µM (active)
O=C(O)C[C@H](O)C[C@H](O)/C=C/c1c(C2CC2)nc2ccccc2c1-c1ccc(F)cc1,inactive,–

# Read-out: Monokine induced gamma interferon (MIG), CXCL9 (gene 4283)
# Assay: BSK_3C_MIG: BioMAP Diversity Plus: 3C Assay for Monokine induced gamma interferon (MIG) Biomarker Activity (AID 2283021)
# Details: primary human endothelial cells (HUVEC); actives raise or lower the signal
# In short: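 ELISA-measured MIG in dosed HUVEC 3C cultures at 24 h, analysed by bidirectional fitting with DMSO defining baseline activity.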
row,Compound,outcome
1,CCn1c2ccccc2c2cc(N)ccc21,inactive
2,COC(=O)c1ccc(C)cc1,inactive
3,CN(CCOc1ccc(CC2SC(=O)NC2=O)cc1)c1ccccn1 (stereo unspecified),inactive
4,CC(=O)/C=C/C1=C(C)CCCC1(C)C,inactive
5,BrC1CCC(Br)C(Br)CCC(Br)C(Br)CCC1Br (stereo unspecified),inactive
6,O=C(O)C[C@H](O)C[C@H](O)/C=C/c1c(C2CC2)nc2ccccc2c1-c1ccc(F)cc1,inactive

# Biological target: human Vitamin D Receptor (VDR), VDR (gene 7421) (UniProt P11473)
# Assay: ATG_VDR_TRANS: Attagene TRANS-FACTORIAL HepG2 Assay for human Vitamin D Receptor (VDR) (AID 2283022; active = hit-call score of the fitted dose curve at least 0.9, where 1 is the maximum)
# Details: not given
# In short: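 Multiplexed TRANS reporter in HepG2; 24 h treatment; reporter mRNA by RT-PCR plus capillary electrophoresis; upregulation scored relative to DMSO.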
# Sequence of human Vitamin D Receptor (VDR), VDR (gene 7421) (P11473 whole entry, looked up): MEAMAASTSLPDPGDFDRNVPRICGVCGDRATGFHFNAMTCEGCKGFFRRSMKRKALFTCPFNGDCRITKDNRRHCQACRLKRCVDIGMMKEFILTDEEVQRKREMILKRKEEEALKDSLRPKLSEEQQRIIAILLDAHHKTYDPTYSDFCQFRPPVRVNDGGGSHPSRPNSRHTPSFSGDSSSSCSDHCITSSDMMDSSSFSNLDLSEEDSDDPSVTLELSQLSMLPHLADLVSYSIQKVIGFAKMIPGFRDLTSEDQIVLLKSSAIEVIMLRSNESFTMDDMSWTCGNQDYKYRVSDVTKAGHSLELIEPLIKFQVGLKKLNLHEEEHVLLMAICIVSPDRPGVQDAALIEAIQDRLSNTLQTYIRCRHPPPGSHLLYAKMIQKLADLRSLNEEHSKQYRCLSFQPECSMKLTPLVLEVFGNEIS
row,Compound,outcome
1,CCCC(=O)C(C)=O,inactive
2,NCCCCCCN,inactive
3,N#Cc1ccccc1,inactive
4,O=C(O)CCCCC1CCSS1 (stereo unspecified),inactive
5,COC(=O)c1ccc(C)cc1,inactive
6,CC1(C)OC[C@@H]2O[C@@]3(C(=O)O)OC(C)(C)O[C@H]3[C@@H]2O1,inactive
7,CC(=O)/C=C/C1=C(C)CCCC1(C)C,inactive
8,BrC1CCC(Br)C(Br)CCC(Br)C(Br)CCC1Br (stereo unspecified),inactive
9,O=C(O)C[C@H](O)C[C@H](O)/C=C/c1c(C2CC2)nc2ccccc2c1-c1ccc(F)cc1,inactive
10,O=C1NC(=O)c2ccccc21,inactive
11,CC(=O)OCC=Cc1ccccc1,inactive
12,COCCOCCOCCOCCOCCO,inactive

# Read-out: not listed separately
# Assay: BSK_3C_SRB: Viability Assessment in the BioMAP Diversity Plus: 3C Assay (AID 2283023);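 note: cells read 24 h after compound dosing; fitted both ways against DMSO so a hit may be signal rise or drop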
# Details: primary human endothelial cells (HUVEC)
# In short: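 Overt cytotoxicity is gauged in parallel confluent HUVEC cultures by SRB total-protein staining at the time of biomarker measurement, 24 h after dosing. Gain or loss of signal is fitted versus DMSO.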
Compound,outcome,AC50
CCn1c2ccccc2c2cc(N)ccc21,inactive,–
COC(=O)c1ccc(C)cc1,inactive,–
CN(CCOc1ccc(CC2SC(=O)NC2=O)cc1)c1ccccn1 (stereo unspecified),inactive,–
CC(=O)/C=C/C1=C(C)CCCC1(C)C,inactive,–
BrC1CCC(Br)C(Br)CCC(Br)C(Br)CCC1Br (stereo unspecified),–,4.73 µM (active)
O=C(O)C[C@H](O)C[C@H](O)/C=C/c1c(C2CC2)nc2ccccc2c1-c1ccc(F)cc1,–,0.0713 µM (active)
